# Reference: ChEMBL document CHEMBL4513216, “Probing the Open Global Health Chemical Diversity Library for Multistage-Active Starting Points for Next-Generation Antimalarials” (ACS Infect Dis, 2020)
# Screen size: about 68,000 compounds; about 2,700 (4%) showed an effect of 50% or more. The list comes from a sample in which strong results are over-represented; it also holds similar structures and randomly drawn compounds.
# System: Plasmodium berghei
# Experiment: Screen against P. berghei liver stage (PbLuc), transformed with Luciferase, at 2uM
# Type: functional, HepG2
# Conditions: tested at 2 uM
row,SMILES,INHIBITION [%]
1,CC(C)Cn1cnc2ccc(NC(=O)CCCn3cccn3)cc2c1=O,16.03
2,CC(C)=CCS(=O)(=O)Cc1ccn(-c2cccc(F)c2)n1,58.14
3,Cc1cccc(CN2CCc3ncnc(-c4ccsc4)c3CC2)n1,-1.33
4,O=C(NCC1Cn2nnc(-c3ccoc3)c2CO1)c1ccc[nH]1 (stereo not given),12.21
5,Cc1c(C(C)NC2CCOCC2)cnn1-c1ccc(F)cc1F (stereo not given),69.67
6,Cc1cc(C)nc(N2CCN(Cc3nccn3C)CC2)n1,5.78
7,CCN1C(=O)C(c2ccccc2)CC12CCN(Cc1cccnc1)CC2 (stereo not given),52.36
8,CCc1[nH]n(C)c(=N)c1-c1ccc2c(c1)OCO2,37.53
9,CCN(Cc1cnn(C)c1)C[C@H]1CC[C@@H](Cc2ccc(CO)cc2)O1,36.78
10,Cc1ccc(C(=O)N2CCN(C(=O)Nc3ccccn3)CC2)o1,60.93
11,CN1CCN(Cc2nnc(C3CCN(C(CO)CO)CC3)n2C)CC1,59.68
12,NC(=O)NC(=O)CCSc1ccccc1Cl,12.14
13,CCNC(=O)CNS(=O)(=O)c1cc(Br)ccc1F,42.32
14,N[C@H]1CN(C(=O)Cc2ccc(CO)cc2)C[C@@H]1C1CC1,39.97
15,c1cnn(CC2CN(CCCOc3ccc4c(c3)OCO4)CCO2)c1 (stereo not given),-14.46
16,C[C@H]1C[C@@H]2CCN(C(=O)c3ccncc3)C[C@H]2O1,-15.25
17,Cn1nc(C(=O)N2CCCC(n3cncn3)C2)ccc1=O (stereo not given),8.06
18,CC(=O)NCCC1CCCCN1S(=O)(=O)c1cccc(Cl)c1 (stereo not given),-12.13
19,CCOCc1ccccc1NC(=O)NCC(c1cnn(C)c1)N(C)C (stereo not given),18.54
20,CCn1nc(C)c(CNC(=O)NCC(C)(O)c2ccc(C)o2)c1C (stereo not given),-109.32
21,NCC1CN(C(=O)c2cccc(-n3cccn3)c2)CCO1 (stereo not given),45.82
22,O=C(Cc1ccc2c(c1)OCCO2)NCCc1nnc2n1CCC2,-29.94
23,O=C1O[C@@H]2CN(c3ccccn3)C[C@@H]2N1CCCc1ccc(F)cc1,12.55
24,CS(=O)(=O)NCCCN1CCCC1c1ccccc1 (stereo not given),42.11
25,CN(C)c1cc(CNC(=O)Nc2cccnc2N2CCCC2)ccn1,-43.4
26,O=C(c1ccco1)N1CC2(CCNCC2)c2cc(Cl)ccc21,34.18
27,CN1CCN(C(=O)c2ccc(=O)n(C)c2)c2ccccc21,51.19
28,CCn1c(C)cc(C(=O)N2CCC(Nc3ccc(C)nn3)CC2)c1C,13.88
29,CCc1ccc(CN2CCc3ncnc(N4CCOCC4)c3CC2)o1,-21.37
30,COc1ccc(C)cc1CC(=O)Nc1cc(C)n[nH]1,-19.45
